Active and inactive are the calls of the source.
What was measured:
[1] = system: PRMT1 (protein arginine N-methyltransferase 1); test: small molecules binding arginine methyltransferase PRMT1 – biochemical, small-molecule microarray, 635 nm fluorescence, primary screen (AID 1088); conditions: higher = more signal;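 note: binding of Prmt1 protein to compounds spotted on small-molecule microarray slides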
[2] = growth effects on S. cerevisiae YJM789 – YJM789 clinical isolate, OD600, 24 h, basal, primary screen (AID 1089); conditions: higher = more signal, called active from +8 up or from −8 down;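 note: growth of clinical yeast isolate S. cerevisiae YJM 789 seeded 1000 cells per well; test concentration not given here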
[3] = S. pombe growth modifiers, basal conditions – strain 972, OD600, 24 h, no modulator, primary screen (AID 1090);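 note: basal condition with compound alone and no growth modifier present; test concentration not given here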; conditions: S. pombe 972 growth, higher = more signal, called active from +8 up or from −8 down
[4] = budding yeast growth modifiers under rapamycin – strain BY4716, OD600, 96 h, primary screen (AID 1091); note: test concentration not given here; conditions: S. cerevisiae BY4716 + rapamycin, higher = more signal, called active from +8 up or from −8 down
[5] = biological target: Torsin-1A-interacting protein 2 (Homo sapiens) (UniProt Q8NFQ8); test: small molecules binding lysate-expressed LULL1 – cell lysate, human LULL1 lysate, 635/667 nm fluorescence, primary screen (AID 1092); conditions: small-molecule microarray, hLULL1 lysate binding, 635 nm fluorescence; higher = more signal;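 note: probe is lysate of COS7 cells overexpressing human LULL1; score merges per-feature 667 nm fluorescence with signal-to-noise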
[6] = optical density change of DRC41 E. coli – strain DRC41, OD650, 24 h, E. coli filamentation project, primary screen (AID 1093);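 note: MC1000 strain lacking acrAB efflux and sulA so SOS filamentation is blocked; test concentration not given here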; conditions: E. coli DRC41 growth, higher = more signal, called active from +8 up or from −8 down
[7] = probe aLefty2 binding to arrayed compounds – biochemical, biotinylated probe, 635/667 nm fluorescence, primary screen (AID 1094); conditions: small-molecule microarray, higher = more signal;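 note: score merges spot fluorescence near 667 nm with spot signal-to-noise ratio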
[8] = system: Noggin (protein binding on small-molecule microarray); test: small molecules binding Noggin protein – biochemical, 635/667 nm fluorescence, primary screen (AID 1095); conditions: 635 nm fluorescence, higher = more signal;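 note: score merges 667 nm feature fluorescence with signal to noise over triplicate slides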
[9] = biological target: Neurogenic locus notch homolog protein 3 (Homo sapiens) (UniProt Q9UM47); test: small molecules binding NOTCH3 protein – biochemical, 635/667 nm fluorescence, primary screen (AID 1096); conditions: small-molecule microarray, 635 nm fluorescence, higher = more signal
[10] = probe aEGFR binding to arrayed compounds – biochemical, biotinylated probe, 635/667 nm fluorescence, primary screen (AID 1097); conditions: small-molecule microarray, higher = more signal;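 note: probe is a biotinylated anti-EGFR antibody binding compounds printed on slides; score combines fluorescence near 667 nm and signal to noise of each spot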
[11] = system: Plasmodium falciparum Sir2 (PF13_0152, Sir2A); test: Plasmodium falciparum Sir2A binding compounds – biochemical, small-molecule microarray, 635 nm fluorescence, primary screen (AID 1098); conditions: fluorescence 635 nm, higher = more signal;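 note: score merges spot fluorescence intensity with its signal-to-noise ratio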
[12] = probe aDKK1 binding to arrayed compounds – biochemical, biotinylated probe, 635/667 nm fluorescence, primary screen (AID 1099); conditions: small-molecule microarray, higher = more signal;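 note: score merges 667nm spot fluorescence with signal to noise across triplicate slides; reference of the scale not given here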
[13] = probe aCHRDL2 binding to arrayed compounds – biochemical, biotinylated probe, 635/667 nm fluorescence, primary screen (AID 1100); conditions: small-molecule microarray, higher = more signal
[14] = change in splice reporter luminescence, either direction, cell-based, HEK293, spliceosome inhibition project, primary screen (AID 1101); conditions: HEK293 splicing luciferase reporter, 24 h, higher = more signal, called active from +8 up or from −8 down;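 note: HEK293 cells carrying a splicing-competent luciferase reporter gene; test concentration not given here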
[15] = biological target: Fibroblast growth factor 10 (Homo sapiens) (UniProt O15520); test: compounds binding fibroblast growth factor 10 – biochemical, small-molecule microarray, 635 nm fluorescence, primary screen (AID 1102); conditions: FGF10 binding, fluorescence 635 nm, higher = more signal
[16] = system: glycogen synthase kinase-3 (GSK3A per assay name; protocol says GSK3B); test: compounds binding glycogen synthase kinase-3 – biochemical, small-molecule microarray, 635 nm fluorescence, GSK3A, primary screen (AID 1103); conditions: fluorescence 635 nm, higher = more signal; note: the record names both GSK3A and GSK3B
[17] = biological target: Epidermal growth factor receptor (Homo sapiens) (UniProt P00533); test: compounds binding epidermal growth factor receptor – biochemical, small-molecule microarray, 635 nm fluorescence, primary screen (AID 1104); conditions: EGFR binding, higher = more signal;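 note: score merges 667 nm emission intensity with spot signal to noise over triplicate slides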
[18] = biological target: Follistatin-related protein 3 (Homo sapiens) (UniProt O95633); test: compounds binding follistatin-related protein 3 – biochemical, small-molecule microarray, 635 nm fluorescence, primary screen (AID 1105); conditions: FSTL3 binding, higher = more signal;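 note: score merges emission near 667 nm and signal to noise per printed spot across three slides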
[19] = biological target: Dickkopf-related protein 1 (Homo sapiens) (UniProt O94907); test: small molecules binding DKK1 protein – biochemical, small-molecule microarray, 635 nm fluorescence scan, primary screen (AID 1106); conditions: higher = more signal;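 note: score merges emission near 667 nm with signal to noise over three replicate slides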
[20] = system: Inhibin beta A chain (activin A); test: small molecules binding activin A – biochemical, small-molecule microarray, 635 nm fluorescence scan, primary screen (AID 1107); conditions: INHBA, higher = more signal;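 note: mouse activin A protein probed at 4.33 µg/mL on printed slides; score merges bound-protein fluorescence near 667 nm with spot signal-to-noise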

Sequence of Neurogenic locus notch homolog protein 3 (Homo sapiens) (Q9UM47 whole entry, looked up): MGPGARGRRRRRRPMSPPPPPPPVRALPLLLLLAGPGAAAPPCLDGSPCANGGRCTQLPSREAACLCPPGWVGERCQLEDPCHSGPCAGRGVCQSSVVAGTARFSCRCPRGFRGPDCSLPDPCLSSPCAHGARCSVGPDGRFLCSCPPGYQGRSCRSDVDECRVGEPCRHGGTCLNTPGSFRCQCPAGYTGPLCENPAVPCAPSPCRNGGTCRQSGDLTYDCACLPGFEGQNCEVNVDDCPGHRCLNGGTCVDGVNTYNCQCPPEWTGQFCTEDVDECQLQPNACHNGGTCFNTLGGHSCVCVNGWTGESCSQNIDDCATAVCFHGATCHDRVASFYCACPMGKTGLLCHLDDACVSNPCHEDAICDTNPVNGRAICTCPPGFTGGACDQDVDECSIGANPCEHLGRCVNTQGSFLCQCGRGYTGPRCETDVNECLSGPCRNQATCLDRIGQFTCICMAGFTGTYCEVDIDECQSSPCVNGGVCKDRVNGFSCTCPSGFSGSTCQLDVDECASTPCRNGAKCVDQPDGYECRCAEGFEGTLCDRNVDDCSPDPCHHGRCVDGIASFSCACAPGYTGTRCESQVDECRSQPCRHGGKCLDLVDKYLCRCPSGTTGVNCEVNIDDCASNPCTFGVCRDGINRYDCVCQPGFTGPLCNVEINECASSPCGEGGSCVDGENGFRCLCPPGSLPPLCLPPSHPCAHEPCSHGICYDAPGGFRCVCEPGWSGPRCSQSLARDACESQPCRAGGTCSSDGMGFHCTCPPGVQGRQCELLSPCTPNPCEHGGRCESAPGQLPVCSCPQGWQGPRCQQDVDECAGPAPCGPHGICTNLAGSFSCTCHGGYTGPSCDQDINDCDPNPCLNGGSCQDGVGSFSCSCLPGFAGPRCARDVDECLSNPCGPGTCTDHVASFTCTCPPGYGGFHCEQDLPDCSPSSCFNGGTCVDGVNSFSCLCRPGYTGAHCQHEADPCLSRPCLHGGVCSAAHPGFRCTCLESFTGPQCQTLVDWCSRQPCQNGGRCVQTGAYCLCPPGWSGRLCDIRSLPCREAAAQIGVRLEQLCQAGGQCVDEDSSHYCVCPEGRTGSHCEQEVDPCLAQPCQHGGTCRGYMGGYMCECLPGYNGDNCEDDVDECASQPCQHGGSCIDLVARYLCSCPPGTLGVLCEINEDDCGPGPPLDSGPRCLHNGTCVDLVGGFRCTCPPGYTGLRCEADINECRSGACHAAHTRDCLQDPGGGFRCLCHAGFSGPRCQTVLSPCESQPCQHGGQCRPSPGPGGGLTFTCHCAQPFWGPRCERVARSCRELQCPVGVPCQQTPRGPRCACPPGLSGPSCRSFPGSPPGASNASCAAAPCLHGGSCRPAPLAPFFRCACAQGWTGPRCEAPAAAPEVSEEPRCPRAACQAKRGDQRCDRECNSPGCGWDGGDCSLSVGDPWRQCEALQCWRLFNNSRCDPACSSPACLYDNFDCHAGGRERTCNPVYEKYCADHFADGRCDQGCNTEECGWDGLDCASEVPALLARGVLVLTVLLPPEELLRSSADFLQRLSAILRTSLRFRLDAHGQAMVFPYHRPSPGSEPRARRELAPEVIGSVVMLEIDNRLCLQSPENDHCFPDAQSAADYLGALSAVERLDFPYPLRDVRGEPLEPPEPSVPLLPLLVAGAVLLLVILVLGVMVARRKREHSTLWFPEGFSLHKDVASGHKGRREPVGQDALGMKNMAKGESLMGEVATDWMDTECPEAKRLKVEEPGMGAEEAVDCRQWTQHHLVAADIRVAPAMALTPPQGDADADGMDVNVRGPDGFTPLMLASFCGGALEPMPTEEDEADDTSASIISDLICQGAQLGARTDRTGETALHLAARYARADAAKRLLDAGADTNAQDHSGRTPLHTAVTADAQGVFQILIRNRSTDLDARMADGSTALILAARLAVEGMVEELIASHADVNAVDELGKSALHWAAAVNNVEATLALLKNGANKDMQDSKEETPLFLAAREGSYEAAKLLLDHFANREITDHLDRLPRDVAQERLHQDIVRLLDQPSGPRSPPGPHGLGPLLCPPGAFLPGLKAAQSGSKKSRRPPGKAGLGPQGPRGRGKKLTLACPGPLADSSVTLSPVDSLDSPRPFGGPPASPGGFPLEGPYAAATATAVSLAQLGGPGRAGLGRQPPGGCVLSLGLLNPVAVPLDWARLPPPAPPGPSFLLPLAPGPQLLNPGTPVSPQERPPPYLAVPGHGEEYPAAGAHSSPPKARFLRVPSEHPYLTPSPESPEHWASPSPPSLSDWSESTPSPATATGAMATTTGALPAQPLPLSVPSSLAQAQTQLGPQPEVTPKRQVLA
Sequence of Epidermal growth factor receptor (Homo sapiens) (P00533 whole entry, looked up): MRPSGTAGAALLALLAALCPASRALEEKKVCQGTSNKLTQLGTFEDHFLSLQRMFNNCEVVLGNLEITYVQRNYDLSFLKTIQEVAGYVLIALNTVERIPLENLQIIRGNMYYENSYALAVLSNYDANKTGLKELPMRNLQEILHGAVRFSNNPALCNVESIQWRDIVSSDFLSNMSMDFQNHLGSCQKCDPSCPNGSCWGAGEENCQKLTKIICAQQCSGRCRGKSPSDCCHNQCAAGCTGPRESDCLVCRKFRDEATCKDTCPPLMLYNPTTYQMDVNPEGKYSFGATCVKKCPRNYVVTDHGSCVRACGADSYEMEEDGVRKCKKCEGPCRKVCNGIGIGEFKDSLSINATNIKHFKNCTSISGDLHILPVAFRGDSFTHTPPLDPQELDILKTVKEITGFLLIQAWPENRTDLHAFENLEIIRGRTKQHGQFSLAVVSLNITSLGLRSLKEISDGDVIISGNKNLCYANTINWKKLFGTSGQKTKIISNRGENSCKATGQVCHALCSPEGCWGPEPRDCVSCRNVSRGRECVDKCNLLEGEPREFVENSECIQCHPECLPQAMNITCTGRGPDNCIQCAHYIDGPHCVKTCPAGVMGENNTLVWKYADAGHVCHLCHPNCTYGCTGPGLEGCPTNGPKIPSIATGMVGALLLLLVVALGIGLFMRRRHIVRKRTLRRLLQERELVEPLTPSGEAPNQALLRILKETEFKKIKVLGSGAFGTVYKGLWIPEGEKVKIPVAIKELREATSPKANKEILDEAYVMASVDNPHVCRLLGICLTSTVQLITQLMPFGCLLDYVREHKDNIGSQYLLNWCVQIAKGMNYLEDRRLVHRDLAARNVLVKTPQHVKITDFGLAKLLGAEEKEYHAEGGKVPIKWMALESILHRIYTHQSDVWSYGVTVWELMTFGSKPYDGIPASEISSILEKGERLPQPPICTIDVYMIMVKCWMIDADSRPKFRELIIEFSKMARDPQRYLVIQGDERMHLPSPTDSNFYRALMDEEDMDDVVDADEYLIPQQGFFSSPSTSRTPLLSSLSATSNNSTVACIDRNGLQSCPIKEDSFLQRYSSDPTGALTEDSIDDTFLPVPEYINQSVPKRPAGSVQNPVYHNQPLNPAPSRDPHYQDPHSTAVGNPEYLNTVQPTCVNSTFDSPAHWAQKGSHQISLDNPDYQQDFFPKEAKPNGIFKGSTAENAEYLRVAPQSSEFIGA
Sequence of Torsin-1A-interacting protein 2 (Homo sapiens) (Q8NFQ8 whole entry, looked up): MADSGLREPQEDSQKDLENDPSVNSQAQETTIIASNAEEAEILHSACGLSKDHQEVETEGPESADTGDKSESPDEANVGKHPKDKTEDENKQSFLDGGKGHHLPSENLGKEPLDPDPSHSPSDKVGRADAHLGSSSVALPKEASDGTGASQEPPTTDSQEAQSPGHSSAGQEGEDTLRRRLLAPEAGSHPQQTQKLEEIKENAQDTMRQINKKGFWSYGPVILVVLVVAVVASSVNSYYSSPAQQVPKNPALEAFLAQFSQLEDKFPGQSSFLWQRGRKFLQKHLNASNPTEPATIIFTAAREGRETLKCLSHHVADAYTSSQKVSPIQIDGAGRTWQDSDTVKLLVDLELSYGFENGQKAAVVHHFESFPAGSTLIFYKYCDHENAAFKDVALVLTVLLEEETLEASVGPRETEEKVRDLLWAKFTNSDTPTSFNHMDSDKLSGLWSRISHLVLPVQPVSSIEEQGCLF
Sequence of Fibroblast growth factor 10 (Homo sapiens) (O15520 whole entry, looked up): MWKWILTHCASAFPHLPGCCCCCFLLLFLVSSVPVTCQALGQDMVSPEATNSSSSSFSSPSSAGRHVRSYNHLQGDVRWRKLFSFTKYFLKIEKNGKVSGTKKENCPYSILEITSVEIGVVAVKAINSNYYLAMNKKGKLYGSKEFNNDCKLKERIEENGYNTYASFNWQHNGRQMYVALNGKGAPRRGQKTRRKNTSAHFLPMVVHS
Sequence of Follistatin-related protein 3 (Homo sapiens) (O95633 whole entry, looked up): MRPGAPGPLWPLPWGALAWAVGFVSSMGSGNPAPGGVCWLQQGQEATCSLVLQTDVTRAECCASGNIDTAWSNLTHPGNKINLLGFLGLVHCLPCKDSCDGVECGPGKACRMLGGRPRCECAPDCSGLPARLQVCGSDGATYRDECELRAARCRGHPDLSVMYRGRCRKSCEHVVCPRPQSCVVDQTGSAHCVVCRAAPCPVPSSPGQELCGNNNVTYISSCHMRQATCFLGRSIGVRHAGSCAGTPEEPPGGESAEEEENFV
Sequence of Dickkopf-related protein 1 (Homo sapiens) (O94907 whole entry, looked up): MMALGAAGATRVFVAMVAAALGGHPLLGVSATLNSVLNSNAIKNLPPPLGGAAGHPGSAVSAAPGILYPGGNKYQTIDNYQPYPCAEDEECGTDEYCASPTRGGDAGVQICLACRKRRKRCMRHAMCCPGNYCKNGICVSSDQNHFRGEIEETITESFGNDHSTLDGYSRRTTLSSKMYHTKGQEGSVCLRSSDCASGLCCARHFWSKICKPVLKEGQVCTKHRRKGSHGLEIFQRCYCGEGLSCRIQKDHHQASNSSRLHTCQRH

Structure (SMILES)	composite z-score [1]	z-score [2]	z-score [3]	z-score [4]	composite z-score [5]	z-score [6]	composite z-score [7]	composite z-score [8]	composite z-score [9]	composite z-score [10]	composite z-score [11]	composite z-score [12]	composite z-score [13]	z-score [14]	composite z-score [15]	composite z-score [16]	composite z-score [17]	composite z-score [18]	composite z-score [19]	composite z-score [20]
CCCC=C(CCC)[C@@H](NC(=O)OCC(C)C)c1ccccc1	0.934	0.69 (inactive)	-0.623 (inactive)	1.94 (inactive)	2.01	-1.68 (inactive)	0.678	1.11	1.12	0.548	0.32	0.907	1.34	-1.82 (inactive)	0.497	0.659	0.111	0.663	-0.0115	0.622
O=C1C2C=CC(C(O)c3cc(C(F)(F)F)cc(C(F)(F)F)c3)N(Nc3ccccc3)C2C(=O)N1c1ccccc1 (stereo not given)	1.29	1 (inactive)	-0.158 (inactive)	3.15 (inactive)	3.23	-0.747 (inactive)	-0.0156	-0.105	0.581	-0.0536	1.24	0.723	0.433	-2.9 (inactive)	-0.239	0.22	-0.303	-0.154	-0.667	1.01
CC(=O)NCCCC[C@@H]1NC(=O)[C@H]2C[C@@H](C(=O)NCCCCCNC(=O)CS)[C@@H](c3ccc(O)cc3)N2C1=O	0.524	1.16 (inactive)	0.0772 (inactive)	1.76 (inactive)	1.69	0.358 (inactive)	-0.0727	-0.309	-0.527	-0.171	0.273	0.143	0.762	-0.372 (inactive)	0.157	-0.252	-0.578	-0.84	-0.186	-0.0107
CCCCN1CC=CC23O[C@@H]4C=CCCOC(=O)C4[C@H]2C(=O)N(CCCCCO)[C@@H]3C1=O (stereo not given in full)	-0.726	-0.494 (inactive)	0.0411 (inactive)	0.025 (inactive)	0.905	-0.0111 (inactive)	-0.168	-0.548	-0.73	-0.0987	1.2	-0.359	0.413	-0.268 (inactive)	-1.1	-0.649	-0.95	-1.15	-0.787	0.26
CCCNC(=O)[C@@]1(Sc2ccc(C)cc2)CC(=O)N(Cc2ccccc2C(F)(F)F)[C@@H]1c1ccc(CO)cc1I	1.53	-0.36 (inactive)	-2.45 (inactive)	0.283 (inactive)	2.19	-1.57 (inactive)	-0.0125	0.932	0.958	-0.0435	1.53	0.277	0.726	-1.6 (inactive)	0.441	0.119	-0.293	1.01	0.262	1.24
COc1ccc([Si](C)(C)[C@@H]2[C@@H](CCn3cc(CCO)nn3)O[C@]3(C(=O)N(Cc4cccc(N5C(=O)c6cccc7cccc5c67)c4)c4ccccc43)[C@H]2C)cc1	1.55	1.29 (inactive)	1.56 (inactive)	20.9 (active)	1.76	1.17 (inactive)	-0.0956	1.14	0.903	-0.125	0.686	-0.212	-0.197	-1.23 (inactive)	0.648	0.433	0.0345	0.922	0.135	0.546
Cc1ccc(/C=C/C=O)cc1	-0.379	0.427 (inactive)	-4.06 (inactive)	-0.141 (inactive)	-0.1	0.492 (inactive)	-0.123	-0.244	-0.998	-0.135	1.21	-0.051	0.44	-0.0631 (inactive)	-0.0586	-0.472	-0.817	-0.955	-0.0317	0.579
C#CCN1[C@H](/C=C/C2CC2)[C@H](Cc2ccccc2)OC(=O)[C@@H]1Cc1ccccc1	0.663	-0.651 (inactive)	0.241 (inactive)	0.79 (inactive)	0.613	-0.714 (inactive)	-0.102	0.792	0.0922	-0.118	1.16	-0.411	-0.507	0.23 (inactive)	0.294	0.109	0.323	0.326	0.428	0.849
COC(=O)c1c(CC[C@@H](CO)NC(=O)N[C@@H](Cc2ccccc2)Cn2cc(-c3ccccn3)nn2)oc(C(=O)N2CCOCC2)c1C(=O)OC	0.278	0.503 (inactive)	0.82 (inactive)	-0.593 (inactive)	0.843	-0.613 (inactive)	-0.124	0.227	0.495	-0.183	0.327	-0.299	-0.247	0.373 (inactive)	0.136	-0.27	-0.002	0.172	-0.296	0.119
[N-]=[N+]=Nc1ccccc1[C@H]1OC(c2ccc(OCCCO)cc2)=N[C@@]1(Cc1ccccc1)C(=O)N1CCOCC1	1.46	-1.44 (inactive)	-1.02 (inactive)	1.91 (inactive)	3.23	0.551 (inactive)	0.275	0.449	1.15	0.0881	1.43	1.14	1.08	0.439 (inactive)	1.31	0.921	0.73	1.07	0.477	1.11
